Inconclusive results are not listed. Activity calls are given as the source filed them. How the source made its calls: active means hit-call score of the fitted dose curve at least 0.9, where 1 is the maximum; inconclusive means response in the unintended direction; inactive means score below 0.9.
biological target: human Neurokinin, NK2 Receptor, TACR2 (gene 6865) (UniProt P21452); assay: NVS_GPCR_hNK2: NovaScreen (NVS) G Protein-Coupled Receptor Assay for human Neurokinin, NK2 Receptor (AID 2283278);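 further: actives reduce bound radioligand signal relative to DMSO baseline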
Sequence (P21452 whole entry, looked up): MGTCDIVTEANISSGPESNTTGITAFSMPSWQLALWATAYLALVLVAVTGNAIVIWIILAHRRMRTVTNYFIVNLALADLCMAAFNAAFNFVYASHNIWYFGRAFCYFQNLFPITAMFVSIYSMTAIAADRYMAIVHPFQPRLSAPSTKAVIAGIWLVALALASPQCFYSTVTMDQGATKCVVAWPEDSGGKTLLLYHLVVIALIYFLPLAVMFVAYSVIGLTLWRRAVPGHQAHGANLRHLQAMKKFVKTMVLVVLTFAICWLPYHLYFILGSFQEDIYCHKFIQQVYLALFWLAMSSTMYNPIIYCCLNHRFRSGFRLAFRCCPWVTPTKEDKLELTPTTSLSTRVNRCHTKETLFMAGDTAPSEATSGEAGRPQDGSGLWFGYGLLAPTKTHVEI
Procedure, shortened: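 CHO-derived membrane protein, radioligand displacement, filter scintillation read at 4 h post-dose. Single-point 25 uM in duplicate, then concentration series for actives; DMSO as negative control.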

AC50, active:
O=P(OC(CCl)CCl)(OC(CCl)CCl)OC(CCl)CCl 12.5 µM, CCn1nc(Cc2ccccc2)cc1C1CCN(C[C@H]2C[C@H](N(C)[C@@H](C(=O)O)C(C)C)C[C@@H]2c2cccc(F)c2)CC1 20.8 µM, CCOc1cccc(-n2cc(C(=O)N3CCN(c4cc(C(=O)O)c5ccccc5c4)CC3)nc2-c2ccc(C)cc2)c1 7.6 µM, CNS(=O)(=O)c1cc(C(=O)N2CCC(CCN3C4CCC3CC(n3c(C)nc5ccccc53)C4)(c3cccc(F)c3)CC2)c(Cl)cc1F (stereo not drawn) 1.71 µM, On1ccccc1=S 8.14 µM, CCOC(=O)c1ccc(C2CCC(NC[C@H](O)COc3ccc(O)c(NS(C)(=O)=O)c3)CC2)cc1 (stereo partly drawn) 5.98 µM, CCOC(=O)COc1ccc2c(c1)CC(NCC(O)c1cccc(Cl)c1)CC2 (stereo not drawn) 21.7 µM, CN(C)c1ccc(N=NS(=O)(=O)O)cc1 0.656 µM

outcome, inactive:
O=C(O)c1cccc(N(Cc2cccnc2)c2ccc(OC(F)F)c(OC(F)F)c2)c1, COc1cccc(-c2ccc(/C=C\CN3CCCCCC3)cc2Cl)c1, COCCOc1cc2cc(C(=O)NC3CCN(C(C)C)CC3)n(CC(=O)Nc3ccc(Cl)cn3)c2cn1, CC/C(=C\C(=N/O)C(N)=O)C(C)[N+](=O)[O-] (stereo not drawn), Cc1[nH]cnc1C[C@H]1CCc2c(C)c3ccccc3n2C1=O, Cn1c(=O)cc(Oc2ccc(F)cc2F)c2cnc(NCC(C)(C)O)nc21, CC(C)=CCCC(C)=CC=O

biological target: human Opioid Receptor Delta 1 (Opiate D1), OPRD1 (gene 4985) (UniProt P41143); assay: NVS_GPCR_hOpiate_D1: NovaScreen (NVS) G Protein-Coupled Receptor Assay for human Opioid Receptor Delta 1 (Opiate D1) (AID 2283280)
Sequence (P41143 whole entry, looked up): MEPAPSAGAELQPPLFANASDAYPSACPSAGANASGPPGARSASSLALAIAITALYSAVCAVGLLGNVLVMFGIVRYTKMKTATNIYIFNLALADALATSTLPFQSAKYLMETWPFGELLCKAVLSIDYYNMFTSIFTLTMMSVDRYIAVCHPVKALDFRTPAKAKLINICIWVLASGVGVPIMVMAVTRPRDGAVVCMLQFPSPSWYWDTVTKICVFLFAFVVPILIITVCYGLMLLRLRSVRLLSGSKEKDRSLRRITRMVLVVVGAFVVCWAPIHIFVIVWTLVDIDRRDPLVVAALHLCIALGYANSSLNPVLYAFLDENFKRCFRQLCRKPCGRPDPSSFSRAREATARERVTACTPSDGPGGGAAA
Procedure, shortened: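 Radioligand displacement on membranes from CHO cells expressing the receptor, read by filter scintillation counting 1 h after dosing. Duplicate single-point screen at 25 uM, then concentration series for actives; loss of signal versus DMSO.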

AC50, active:
CCOc1cccc(-n2cc(C(=O)N3CCN(c4cc(C(=O)O)c5ccccc5c4)CC3)nc2-c2ccc(C)cc2)c1 9.02 µM, COc1cccc(-c2ccc(/C=C\CN3CCCCCC3)cc2Cl)c1 15.5 µM, CCc1cc(SCc2sc(-c3ccc(C(F)(F)F)cc3)nc2CN2CCN(c3ccc(OC)cc3)CC2)ccc1OCC(=O)O 7.88 µM

outcome, inactive:
CCC(C)(C)C(=O)O[C@H]1C[C@@H](C)C=C2C=C[C@H](C)[C@H](CC[C@@H]3C[C@@H](O)CC(=O)O3)[C@H]21, O=C(O)CC(O)C(=O)O (stereo not drawn)

biological target: human Thromboxane A2 Receptor (TXA2), TBXA2R (gene 6915) (UniProt P21731); assay: NVS_GPCR_hTXA2: NovaScreen (NVS) G Protein-Coupled Receptor Assay for human Thromboxane A2 Receptor (TXA2) (AID 2283282);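 further: actives reduce bound radioligand signal relative to DMSO baseline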
Sequence (P21731 whole entry, looked up): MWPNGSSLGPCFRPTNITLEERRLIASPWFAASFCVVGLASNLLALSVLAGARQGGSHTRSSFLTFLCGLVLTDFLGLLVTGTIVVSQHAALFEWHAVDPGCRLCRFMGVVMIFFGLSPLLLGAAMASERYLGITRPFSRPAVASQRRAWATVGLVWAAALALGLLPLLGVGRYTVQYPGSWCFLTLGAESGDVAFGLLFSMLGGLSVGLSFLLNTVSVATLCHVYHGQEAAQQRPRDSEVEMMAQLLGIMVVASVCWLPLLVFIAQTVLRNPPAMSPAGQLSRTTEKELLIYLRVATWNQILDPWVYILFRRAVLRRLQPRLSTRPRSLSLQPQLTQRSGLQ
Procedure, shortened: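 Filter scintillation counting of bound radioligand, human platelet protein, 1 h exposure. Single-concentration duplicates (25 uM) first, concentration-response follow-up for actives. Binding loss scored against DMSO baseline.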

outcome, inactive:
O=P(OC(CCl)CCl)(OC(CCl)CCl)OC(CCl)CCl, CCC(C)(C)C(=O)O[C@H]1C[C@@H](C)C=C2C=C[C@H](C)[C@H](CC[C@@H]3C[C@@H](O)CC(=O)O3)[C@H]21

AC50, active:
CCOc1cccc(-n2cc(C(=O)N3CCN(c4cc(C(=O)O)c5ccccc5c4)CC3)nc2-c2ccc(C)cc2)c1 6.65 µM, CC(C)c1cccc(C(C)C)c1N1C(=O)c2ccc(O)cc2C1=O 7.4 µM, O=C(O)c1cc(N=Nc2ccc(S(=O)(=O)Nc3ccccn3)cc2)ccc1O 9.98 µM, Cc1c(-c2cccnc2)c2ccccc2n1CCCCC(=O)O 5.82 µM

biological target: human Orphanin, Opioid Related Nociceptin Receptor 1 (ORL1), OPRL1 (gene 4987) (UniProt P41146); assay: NVS_GPCR_hORL1: NovaScreen (NVS) G Protein-Coupled Receptor Assay for human Orphanin, Opioid Related Nociceptin Receptor 1 (ORL1) (AID 2283283)
Sequence (P41146 whole entry, looked up): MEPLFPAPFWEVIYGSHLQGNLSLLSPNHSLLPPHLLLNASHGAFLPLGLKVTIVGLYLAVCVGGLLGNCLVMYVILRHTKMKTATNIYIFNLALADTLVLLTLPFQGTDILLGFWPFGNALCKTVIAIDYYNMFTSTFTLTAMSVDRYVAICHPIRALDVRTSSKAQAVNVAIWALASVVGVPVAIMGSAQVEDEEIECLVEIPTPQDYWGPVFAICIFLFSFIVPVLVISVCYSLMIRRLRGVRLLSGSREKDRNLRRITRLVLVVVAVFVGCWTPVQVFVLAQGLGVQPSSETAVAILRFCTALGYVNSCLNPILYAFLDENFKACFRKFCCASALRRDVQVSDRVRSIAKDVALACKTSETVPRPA
Procedure, shortened: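 Filter-based radioligand displacement with receptor extracted from HEK293 cells, read 1 hour after dosing by scintillation counting. Duplicate single-point screen at 25 uM; qualifying chemicals then run in concentration-response to 50 uM, analysed relative to DMSO.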

outcome, inactive:
CNS(=O)(=O)c1cc(C(=O)N2CCC(CCN3C4CCC3CC(n3c(C)nc5ccccc53)C4)(c3cccc(F)c3)CC2)c(Cl)cc1F (stereo not drawn), O=C(O)CC(O)C(=O)O (stereo not drawn)

AC50, active:
On1ccccc1=S 4.73 µM

biological target: mouse Cholecystokinin, CCK1 Receptor (CCKA), Cckar (gene 12425) (UniProt O08786); assay: NVS_GPCR_mCCKAPeripheral: NovaScreen (NVS) G Protein-Coupled Receptor Assay for mouse Cholecystokinin, CCK1 Receptor (CCKA) (AID 2283285)
Sequence (O08786 whole entry, looked up): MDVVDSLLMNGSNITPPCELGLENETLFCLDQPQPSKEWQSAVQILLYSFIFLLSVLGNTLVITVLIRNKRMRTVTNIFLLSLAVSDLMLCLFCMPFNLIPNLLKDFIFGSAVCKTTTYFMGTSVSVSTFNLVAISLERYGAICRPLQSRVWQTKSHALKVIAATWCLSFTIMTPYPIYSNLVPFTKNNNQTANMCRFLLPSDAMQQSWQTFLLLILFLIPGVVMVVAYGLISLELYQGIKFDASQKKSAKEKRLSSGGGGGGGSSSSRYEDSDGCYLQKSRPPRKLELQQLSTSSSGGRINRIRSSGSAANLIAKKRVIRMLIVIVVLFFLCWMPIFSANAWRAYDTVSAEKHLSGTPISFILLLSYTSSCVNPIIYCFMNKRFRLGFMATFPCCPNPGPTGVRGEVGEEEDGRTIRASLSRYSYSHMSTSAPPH
Procedure, shortened: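 Radioligand competitive displacement on mouse pancreatic membranes, 2 h incubation; filter-based scintillation counting, loss of signal versus DMSO. Single-concentration screen at 25 uM in duplicate, actives retested in concentration-response up to 50 uM.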

outcome, inactive:
O=P(OC(CCl)CCl)(OC(CCl)CCl)OC(CCl)CCl

AC50, active:
CCOc1cccc(-n2cc(C(=O)N3CCN(c4cc(C(=O)O)c5ccccc5c4)CC3)nc2-c2ccc(C)cc2)c1 0.00589 µM, CCc1cc(SCc2sc(-c3ccc(C(F)(F)F)cc3)nc2CN2CCN(c3ccc(OC)cc3)CC2)ccc1OCC(=O)O 7.03 µM, Cn1c(=O)cc(Oc2ccc(F)cc2F)c2cnc(NCC(C)(C)O)nc21 11.3 µM

tested on: rabbit Platelet Activating Factor Receptor (PAF), gene 100354046; assay: NVS_GPCR_rabPAF: NovaScreen (NVS) G Protein-Coupled Receptor Assay for rabbit Platelet Activating Factor Receptor (PAF) (AID 2283287)
Procedure, shortened: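 Rabbit platelet membrane preparation; radioligand displacement read by filter-based scintillation counting 1 h after dosing, loss of signal versus DMSO. Primary screen in duplicate at 25 uM, actives followed up in concentration series.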

AC50, active:
O=P(OC(CCl)CCl)(OC(CCl)CCl)OC(CCl)CCl 8.52 µM, CNS(=O)(=O)c1cc(C(=O)N2CCC(CCN3C4CCC3CC(n3c(C)nc5ccccc53)C4)(c3cccc(F)c3)CC2)c(Cl)cc1F (stereo not drawn) 1.33 µM, Cc1[nH]cnc1C[C@H]1CCc2c(C)c3ccccc3n2C1=O 0.958 µM

tested on: 5-hydroxytryptamine receptor 2C (pig); assay: NVS_GPCR_p5HT2C: NovaScreen (NVS) G Protein-Coupled Receptor Assay for pig Serotonin, 5-Hydroxytryptamine Receptor 2C (5HT2C) (AID 2283288)
Procedure, shortened: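 Pig choroid plexus membranes; radioligand competitive binding, filter-based scintillation counting, read 1 h after dosing. Primary screen in duplicate at 25 uM; actives then run as concentration series; loss of signal versus DMSO baseline.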

outcome, inactive:
O=P(OC(CCl)CCl)(OC(CCl)CCl)OC(CCl)CCl, O=C(O)CC(O)C(=O)O (stereo not drawn)

AC50, active:
COc1cccc(-c2ccc(/C=C\CN3CCCCCC3)cc2Cl)c1 11.8 µM, CCOC(=O)c1ccc(C2CCC(NC[C@H](O)COc3ccc(O)c(NS(C)(=O)=O)c3)CC2)cc1 (stereo partly drawn) 19.5 µM, CCOC(=O)COc1ccc2c(c1)CC(NCC(O)c1cccc(Cl)c1)CC2 (stereo not drawn) 13.2 µM, Cc1[nH]cnc1C[C@H]1CCc2c(C)c3ccccc3n2C1=O 0.116 µM

biological target: rat Adrenergic, Alpha 1, Non-selective Receptor (Adra1), Adra1a (gene 29412) (UniProt P43140); assay: NVS_GPCR_rAdra1_NonSelective: NovaScreen (NVS) G Protein-Coupled Receptor Assay for rat Adrenergic, Alpha 1, Non-selective Receptor (Adra1) (AID 2283289)
Sequence (P43140 whole entry, looked up): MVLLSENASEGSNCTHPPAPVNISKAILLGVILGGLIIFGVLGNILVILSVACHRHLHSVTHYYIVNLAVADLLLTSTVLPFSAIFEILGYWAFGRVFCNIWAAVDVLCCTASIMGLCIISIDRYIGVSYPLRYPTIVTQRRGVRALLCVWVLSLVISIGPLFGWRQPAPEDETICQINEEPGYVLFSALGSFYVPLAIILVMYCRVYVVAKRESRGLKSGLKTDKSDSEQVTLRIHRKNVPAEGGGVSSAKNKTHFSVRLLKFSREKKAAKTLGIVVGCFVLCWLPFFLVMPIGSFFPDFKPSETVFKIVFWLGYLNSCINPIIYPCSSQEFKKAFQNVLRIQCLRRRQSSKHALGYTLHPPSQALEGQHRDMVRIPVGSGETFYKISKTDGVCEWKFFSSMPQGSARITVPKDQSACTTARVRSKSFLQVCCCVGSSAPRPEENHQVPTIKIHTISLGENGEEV
Procedure, shortened: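 Rat forebrain membranes; radioligand displacement read by filter-based scintillation counting 1 h after dosing. Primary screen in duplicate at 25 uM; hits (e.g. ≥30% inhibition) rerun as concentration–response to 50 uM max. Fitted versus DMSO.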

AC50, active:
CNS(=O)(=O)c1cc(C(=O)N2CCC(CCN3C4CCC3CC(n3c(C)nc5ccccc53)C4)(c3cccc(F)c3)CC2)c(Cl)cc1F (stereo not drawn) 1.92 µM, COc1cccc(-c2ccc(/C=C\CN3CCCCCC3)cc2Cl)c1 15.2 µM, Cc1[nH]cnc1C[C@H]1CCc2c(C)c3ccccc3n2C1=O 3.15 µM, CN(C)c1ccc(N=NS(=O)(=O)O)cc1 23.8 µM

outcome, inactive:
Cc1ccc(C)c(O)c1, CCc1cc(SCc2sc(-c3ccc(C(F)(F)F)cc3)nc2CN2CCN(c3ccc(OC)cc3)CC2)ccc1OCC(=O)O
